Among all 52,000 compounds or so, about 4,300 (8.3%) were called active. For the sample, actives were picked, then their nearest neighbours and some compounds at random. Values without a mark were called inactive. No stated cut-off is given here; in the data, active means survival mostly below about 52% (no sharp cut-off); inactive means mostly above about 56%.

The experiment deals with DeltatarO mutant. Put plainly: growth inhibition of S. aureus wild type versus tarO mutant, primary screen, teichoic acid synthesis inhibitors, RN4220, OD600 (AID 463173). Conditions: OD600, 18 h, stronger effect = lower value, screened at 18.75 µg/mL (by protocol).
Consider `Cc1ccsc1CN(C(=O)COc1ccccc1Cl)C1CCS(=O)(=O)C1` (stereo unspecified), for which the survival was 86%.

Take `O=C(Cn1ncc2c3ccccc3n(Cc3ccc(F)cc3)c2c1=O)NC1CCCCCC1`: the survival was 80%.

`CCn1c2ccccc2c2cc(NC(=O)COc3cc(C)c(Cl)c(C)c3)ccc21`: the survival is 50% (active).

In the case of `CCOc1ccccc1NC(=O)C(C)N(c1ccccc1)S(C)(=O)=O` (stereo unspecified), the survival was 91%.

Regarding `CCOC(=O)Cn1c(=O)n(CC2CCCO2)c2nc(-c3cccc(C)c3)nc(C(N)=O)c21` (stereo unspecified), the survival is 79%.

Regarding `CCCn1cc(S(=O)(=O)c2cccc(Cl)c2)c(=O)c2cc(F)c(N3CCOCC3)cc21`, the survival is 74%.

In the case of `Cc1cc(C)c2sc(N(Cc3cccnc3)C(=O)CCOc3ccccc3)nc2c1`, the survival was 115%.

On to `CSc1nc(N)c(C#N)c(C(C)C)c1C#N`, for which the survival was 75%.

With `N#CCNS(=O)(=O)c1ccccc1`, the survival is 97%.

For the compound `Cc1cccc2cc(CN(Cc3ccco3)C(=O)c3ccccc3)c(=O)[nH]c12`, the survival was 95%.

For the compound `CCC(=O)N1CCc2cc(Br)cc(S(=O)(=O)N3CCCC(C(=O)NCc4ccccc4)C3)c21` (stereo unspecified), the survival was 107%.

For `Cc1ccc(-c2nc(-c3cc4cccc(OCc5ccccc5F)c4oc3=O)no2)cc1`, the survival is 60%.

Consider `Cc1ccc(-c2nc(-c3cccs3)c(-c3cccs3)[nH]2)cc1`, for which the survival is 62%.

For `COc1ccc(OC)c(NC(=O)c2ccc3c(Cl)c4c(nc3c2)CCCC4)c1`, the survival was 82%.

For `Oc1ccc(-c2nc(-c3ccccc3)c(-c3ccc(Br)cc3)[nH]2)cc1`, the survival is -4% (active).

Consider `COc1ccc2c(CNC3CCCC3)c(C(=O)O)n(Cc3ccccc3C)c2c1`, for which the survival was 95%.

Consider `CN(Cc1ccccc1)C(=O)C1CCN(S(C)(=O)=O)CC1`, for which the survival was 80%.

For `COc1ccc(Cn2c(CCC(=O)NCc3cccc(Cl)c3)nc3cccnc32)cc1`, the survival was 129%.

As for `CC(=O)N1CCCc2cc(S(=O)(=O)N3CCCCC3)ccc21`, the survival is 47% (active).

As to `Cc1cc(NC(=O)C2C3C(=O)N(c4ccccc4Cl)C(C(=O)NC(C)(C)C)C34C=CC2(C)O4)no1` (stereo unspecified), the survival was 108%.

Turning to `COc1ccc(OCC(=O)OC2CCN(C)CC2)cc1`, the survival is 112%.

Consider `COc1ccc(-c2[nH]c3ccccc3c2SCCNC(=O)c2cc(OC)c(OC)c(OC)c2)cc1`, for which the survival was 62%.

Regarding `COc1ccc(Nc2c(-c3ccc(C)o3)nc3cc(C)ccn23)cc1`, the survival was 75%.

Regarding `Cc1ccc(CNC(=O)CCC(=O)N2CC(C)Sc3ccccc32)cc1` (stereo unspecified), the survival is 45% (active).

In the case of `COc1ccc(CNC(=O)c2ccc3nc(-c4ccc(F)cc4)c(-c4ccc(F)cc4)nc3c2)cc1`, the survival was 78%.

As to `CCc1ccccc1NC(=O)Nc1ccc2snnc2c1`, the survival is 41% (active).

Regarding `CC1CCN(c2cc3c(cc2F)c(=O)c(S(=O)(=O)c2cccc(Cl)c2)cn3Cc2ccccc2)CC1`, the survival was 80%.

Turning to `CCn1c(SCC(=O)NC2CCCC2)nnc1-c1ccccc1`, the survival is 75%.

Turning to `COc1ccc(-n2c(SCC(=O)Nc3cc(C)cc(C)c3)nc3c(oc4ccccc43)c2=O)cc1`, the survival was 70%.

`COCCNc1ccc(-c2nc(-c3ccco3)no2)cc1[N+](=O)[O-]`: the survival is 54%.

On to `COc1ccccc1N1CCN(S(=O)(=O)c2ccc(-c3coc(C)n3)cc2)CC1`, for which the survival was 71%.

Turning to `CC1CN(C(=O)NCc2ccccc2)c2cc(Cl)ccc2O1` (stereo unspecified), the survival was 49%.

Consider `CSc1cccc(NC(=O)C(c2ccccc2)N2Cc3ccccc3C2=O)c1` (stereo unspecified), for which the survival was 88%.

Take `COc1ccc(N2CCN(C(=O)CCn3c(=O)c4cccn4c4cccnc43)CC2)cc1`: the survival was 80%.

Take `Cc1ccc(C)c(N2CCN(C(=O)c3cccc(-n4c(C)nc5cccnc54)c3)CC2)c1`: the survival was 78%.

Take `COc1cccc(CNCc2cccn2-c2nnc(N3CCN(c4ccccc4)CC3)s2)c1`: the survival was 79%.

For `Cc1ccc(NC(=O)c2nnn(Cc3cccc(C(F)(F)F)c3)c2N)c(C)c1`, the survival is 86%.

As to `CCc1ccccc1-n1nnc(-c2nc(-c3ccccc3F)no2)c1C`, the survival is 102%.

In the case of `COc1ccc(C(=O)NC2CC(=O)N(c3ccc4c(c3)OCCO4)C2)cc1` (stereo unspecified), the survival is 100%.

With `O=C(NCc1ccccc1Cl)C1CCN(C(=O)N2CCOc3ccccc32)CC1`, the survival was 83%.

For `N#Cc1c(-n2ncnc2-c2ccccc2Cl)sc2c1CCCCC2`, the survival is 26% (active).

With `CCOc1ccc(/C=C/c2nc3ccccc3n2S(=O)(=O)c2ccc(Br)cc2)cc1`, the survival was 59%.

For `O=C(CSc1oc(-c2ccc(F)cc2)nc1S(=O)(=O)c1ccccc1)NC1CCCCC1`, the survival is 61%.

As to `Cc1[nH]c2ccccc2c1C1(O)C(=O)N(Cc2ccc(Cl)cc2)c2ccccc21` (stereo unspecified), the survival was 29% (active).

In the case of `O=C(CN1C(=O)COc2ccc(S(=O)(=O)N3CCCCCC3)cc21)N1CCN(c2ccc(F)cc2)CC1`, the survival was 67%.

With `CCOC(=O)C1=C(CN2CCN(c3ccc(C)cc3C)CC2)NC(=O)NC1c1ccc(OC)cc1` (stereo unspecified), the survival was 97%.

Consider `Cc1cc(C)cc(OCC(=O)NCCN2CCOCC2)c1`, for which the survival was 67%.

On to `COc1cccc(NC(=O)CSc2nnc(-c3cccs3)o2)c1`, for which the survival is 52%.

Take `CC1CCN(c2nc3ccccc3nc2SCC(=O)Nc2ccccc2C(C)C)CC1`: the survival was -1% (active).

For `Cc1ccccc1NC(=O)c1sc2nc3n(c(=O)c2c1C)N=C(c1ccccc1)CS3`, the survival is 88%.

Consider `Cc1cc(C)cc(-n2c(SCC(=O)N3CCCCC3)nc3c([nH]c4ccccc43)c2=O)c1`, for which the survival was 88%.

As for `COc1cccc(NC(=O)NCc2ccc3c(c2)CCN3C(=O)c2ccccc2)c1`, the survival is 52% (active).

As for `CCOC(=O)c1ccc(N2C(=O)c3n[nH]c(C)c3C2c2ccc(OCC)cc2)cc1` (stereo unspecified), the survival is 52%.

Consider `CCOC(=O)c1c(Nc2cccc(C(=O)OC)c2)nnc(-c2ccccc2)c1-c1ccccc1`, for which the survival is 16% (active).

Regarding `CCc1cccc(C)c1NC(=O)Cn1cc2c(n1)CCCC2`, the survival was 99%.

For `COc1ccc(-c2csc(C)n2)cc1`, the survival is 75%.

As for `COc1ccc2cc(C(=O)NCc3ccc4c(c3)CCN4C(=O)c3ccc(C)cc3)[nH]c2c1`, the survival was 75%.

On to `Cc1ccc2[nH]c3c(=O)n(CC(=O)N(C)c4cc(Cl)ccc4C)ncc3c2c1`, for which the survival was 89%.

As to `O=C1c2cccc3cccc(c23)N1c1ccccc1`, the survival is 77%.

As to `O=C(COc1ccc(F)cc1)Nc1ccc(Cl)c(-c2nc3ccccc3[nH]2)c1`, the survival was 26% (active).

On to `Cc1ccc(NC(=O)CSc2nc3c([nH]c4ccccc43)c(=O)n2-c2ccccc2)c(C)c1`, for which the survival was 96%.

Regarding `Cc1cc(C)cc(-n2c(SCC(=O)N3CCCC3)nc3c([nH]c4ccccc43)c2=O)c1`, the survival is 89%.

Turning to `CC1CC(C)CN(C(=O)c2ccc(Cl)cc2)C1` (stereo unspecified), the survival is 96%.

Regarding `COc1ccc(-n2nc3ccc(NC(=O)c4c(OC)cccc4OC)cc3n2)cc1`, the survival was 135%.

For `O=C(COc1ccc(S(=O)(=O)NC2CCCCC2)cc1Cl)NCc1ccccn1`, the survival is 104%.

Regarding `O=S(=O)(Nc1ccc(-c2ccc(N3CCCC3)nn2)cc1)c1ccccc1Cl`, the survival is 66%.

As for `CCOc1ccc(CCNC(=O)c2ccc3nc(CC)c(CC)nc3c2)cc1`, the survival was 91%.

As for `CCOc1ccccc1NC(=O)c1c(NC(=O)c2ccccc2)sc2c1CCCC2`, the survival is 58%.

In the case of `Cc1ccc(/C=C/c2onc(C)c2S(=O)(=O)N2CCC(C(=O)N3CCN(c4cc(C)ccc4C)CC3)CC2)cc1`, the survival is 87%.

With `Cc1oc(C(=O)O)cc1CN1CCCC1`, the survival is 100%.

For `CCOC(=O)c1cc(NC(=O)c2ccc(F)cc2)c(=O)n2c1oc1ccc(Cl)cc12`, the survival was 127%.

For `COc1ccc2[nH]c(=O)c(CN(Cc3ccco3)C(=S)NCc3ccco3)cc2c1`, the survival was 65% (active).

Regarding `CC(C)NC(=O)N1[C@H](c2cccs2)[C@@H](C)C(=O)[C@@H](C)[C@@H]1c1cccs1`, the survival was 51%.

Turning to `CCc1ccc(-c2nc3ccc(Br)cc3c(C(=O)O)c2C)s1`, the survival was 39% (active).

Take `Cc1ccc(C)c(OCCn2c(C3CC(=O)N(Cc4ccc(F)cc4)C3)nc3ccccc32)c1` (stereo unspecified): the survival is 0% (active).

With `COc1ccc(CCNc2nc3ccccc3c3nc(-c4cccc(C)c4)nn23)cc1OC`, the survival was 20% (active).

With `CCOc1ccc(OCC)c(-n2cnnn2)c1`, the survival was 71%.

As to `COc1ccc(CNC(=O)CSc2ncc(S(=O)(=O)c3ccc(C)c(Cl)c3)c(=O)[nH]2)cc1`, the survival is 80%.

As for `O=C(c1nc(-c2ccc(Cl)cc2)n2c1CCCCC2)N1CCN(c2ccccc2)CC1`, the survival is 88%.

Turning to `Cc1ccc(CNC(=O)CN(c2cccc(C)c2C)S(=O)(=O)c2ccccc2)cc1`, the survival is 73%.

As to `COc1ccc2cc(-c3nc(Cl)c4c5c(sc4n3)CCCC5)c(=O)oc2c1`, the survival was 76%.

For `Cn1nnnc1SCCCNCc1cccc(OCc2ccc(F)cc2)c1`, the survival is 115%.

In the case of `Cc1ccc(-c2onc(C)c2C)cc1S(=O)(=O)NCc1ccc(N(C)C)cc1`, the survival was -2% (active).

Turning to `CCc1nnc(SCc2cccc(Cl)c2)c2cc3sccc3n12`, the survival is -2% (active).

Turning to `Cc1ccc(NC(=O)CSc2nc(-c3ccco3)cc(C(F)(F)F)n2)c(C)c1`, the survival was 63% (active).

With `O=C(O)C1C2C=CC(C2)C1C(=O)NCc1cccs1` (stereo unspecified), the survival is 83%.

With `O=C(Cn1nc(C(F)(F)F)c2c1CCCC2)Nc1ccc(F)c(Cl)c1`, the survival is 62%.

In the case of `COc1ccc(F)cc1NC(=O)C1CCN(c2nc(-c3ccc(OC)c(OC)c3)no2)CC1`, the survival is 48%.

As for `COc1ccc(CNC(=O)c2ccc3c(c2)N(Cc2cc(C)ccc2C)C(=O)CS3)cc1`, the survival is 59%.

In the case of `Cc1ccc(NC(=O)C2CCCN2S(=O)(=O)c2ccc3c(c2)n(C)c(=O)c(=O)n3C)cc1` (stereo unspecified), the survival is 87%.

Take `CN1CCN(C(c2ccc(F)cc2)c2sc3nc(-c4ccco4)nn3c2O)CC1` (stereo unspecified): the survival is 79%.

(Values after PubChem BioAssay AID463173 (ICCB-Longwood Screening Facility, Harvard Medical School, 2010).)
